{"source": "PubChem BioAssay (NCATS)", "key": {"[1]": {"target": "Luciferin 4-monooxygenase (Photinus pyralis) (UniProt P08659)", "sequence (P08659 whole entry, looked up)": "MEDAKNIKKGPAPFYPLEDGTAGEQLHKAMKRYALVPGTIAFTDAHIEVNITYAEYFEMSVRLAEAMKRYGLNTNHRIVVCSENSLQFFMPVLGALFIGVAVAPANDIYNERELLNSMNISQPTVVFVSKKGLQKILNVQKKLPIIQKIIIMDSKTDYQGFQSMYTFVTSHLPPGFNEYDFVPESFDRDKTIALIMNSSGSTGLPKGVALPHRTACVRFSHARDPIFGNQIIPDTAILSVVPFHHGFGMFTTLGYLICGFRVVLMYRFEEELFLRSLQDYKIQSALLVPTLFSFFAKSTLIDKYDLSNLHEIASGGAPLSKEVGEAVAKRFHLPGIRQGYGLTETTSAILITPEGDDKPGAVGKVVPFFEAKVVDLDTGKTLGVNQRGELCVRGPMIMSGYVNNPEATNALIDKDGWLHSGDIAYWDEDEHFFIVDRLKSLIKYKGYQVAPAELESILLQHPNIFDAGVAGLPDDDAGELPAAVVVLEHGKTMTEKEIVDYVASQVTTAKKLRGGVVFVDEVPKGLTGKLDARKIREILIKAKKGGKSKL", "experiment": "Biochemical firefly luciferase enzyme assay for NPC (AID 624030); also: nearly all actives have a fitted effect of over 70% in size", "summary_of_the_method": "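Purified P. pyralis luciferase at 10 nM in 50 mM Tris Acetate (final), luminescence read within 5 minutes of enzyme addition to compounds. Activity normalised to PTC124 versus DMSO; concentration-response curves classed by r2, magnitude and activity.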"}, "[2]": {"experiment": "S16 Schwann cell viability assay (CellTiter-Glo assay) (AID 624031);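 also: native untransfected S16 rat Schwann cells; nearly all actives have a fitted effect of over 70% in size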", "summary_of_the_method": "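Counter-screen for cytotoxicity: parental S16 rat Schwann cells lacking the PMP22 reporters, treated 24 h with compound, viability from cellular ATP by CellTiter-Glo luminescence, normalized to DMSO (0%) and no-cell wells.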"}, "[3]": {"experiment": "S16 Schwann cell PMP22 intronic element firefly luciferase assay (AID 624032); also: nearly all actives have a fitted effect of over 30% in size", "summary_of_the_method": "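Rat S16 Schwann cells stably carrying firefly luciferase driven by a PMP22 intronic element, in 10% FBS, treated 24 h at 37 C. ONE-Glo luminescence normalized to PTC124 control and DMSO (0%); curves classed by r2, magnitude and activity.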"}, "[4]": {"experiment": "S16 Schwann cell PMP22 intronic element beta-lactamase assay (AID 624044; calls by dose curve; also: nearly all actives have a fitted effect of over 15% in size)", "summary_of_the_method": "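Beta-lactamase reporter under a PMP22 intronic regulatory element in stable S16 rat Schwann cells; 24 h compound exposure. 460 nm blue signal normalized between DMSO (0%) and potassium clavulanate, with 535 nm FRET tracking viability; curves classed by r2 and response.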"}, "3D7": {"tested_on": "3D7", "experiment": "qHTS profiling for inhibitors of Plasmodium falciparum proliferation (AID 504749); also: nearly all actives have a fitted effect of over 60% in size; also: potency is read from the fitted curve at half-maximal effect", "settings": "P. falciparum in erythrocytes, SYBR Green DNA, 72 h; series mostly up to 28.7 µM", "summary_of_the_method": "(§1)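 SYBR Green fluorescence (ex 485 nm, em 535 nm) reports parasite DNA after 72 h compound exposure of infected red cells at 0.3% parasitemia, 2.5% hematocrit; signal normalized to 0.29 uM artemisinin and vehicle wells.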"}, "7G8": {"tested_on": "7G8", "experiment": "qHTS profiling for inhibitors of Plasmodium falciparum proliferation (AID 504749)", "settings": "P. falciparum in erythrocytes, SYBR Green DNA, 72 h; series mostly up to 28.7 µM", "summary_of_the_method": "as §1"}, "ATS189": {"tested_on": "ATS189", "experiment": "qHTS profiling for inhibitors of Plasmodium falciparum proliferation (AID 504749)", "settings": "P. falciparum in erythrocytes, SYBR Green DNA, 72 h; series mostly up to 28.7 µM", "summary_of_the_method": "as §1"}, "CP191": {"tested_on": "CP191", "experiment": "qHTS profiling for inhibitors of Plasmodium falciparum proliferation (AID 504749)", "settings": "P. falciparum in erythrocytes, SYBR Green DNA, 72 h; series mostly up to 28.7 µM", "summary_of_the_method": "as §1"}, "CP192": {"tested_on": "CP192", "experiment": "qHTS profiling for inhibitors of Plasmodium falciparum proliferation (AID 504749)", "settings": "P. falciparum in erythrocytes, SYBR Green DNA, 72 h; series mostly up to 28.7 µM", "summary_of_the_method": "as §1"}, "CP194": {"tested_on": "CP194", "experiment": "qHTS profiling for inhibitors of Plasmodium falciparum proliferation (AID 504749)", "settings": "P. falciparum in erythrocytes, SYBR Green DNA, 72 h; series mostly up to 28.7 µM", "summary_of_the_method": "as §1"}, "CP215": {"tested_on": "CP215", "experiment": "qHTS profiling for inhibitors of Plasmodium falciparum proliferation (AID 504749)", "settings": "P. falciparum in erythrocytes, SYBR Green DNA, 72 h; series mostly up to 28.7 µM", "summary_of_the_method": "as §1"}, "CP247": {"tested_on": "CP247", "experiment": "qHTS profiling for inhibitors of Plasmodium falciparum proliferation (AID 504749)", "settings": "P. falciparum in erythrocytes, SYBR Green DNA, 72 h; series mostly up to 28.7 µM", "summary_of_the_method": "as §1"}, "CP260": {"tested_on": "CP260", "experiment": "qHTS profiling for inhibitors of Plasmodium falciparum proliferation (AID 504749)", "settings": "P. falciparum in erythrocytes, SYBR Green DNA, 72 h; series mostly up to 28.7 µM", "summary_of_the_method": "as §1"}, "CP335": {"tested_on": "CP335", "experiment": "qHTS profiling for inhibitors of Plasmodium falciparum proliferation (AID 504749)", "settings": "P. falciparum in erythrocytes, SYBR Green DNA, 72 h; series mostly up to 28.7 µM", "summary_of_the_method": "as §1"}, "DIV14": {"tested_on": "DIV14", "experiment": "qHTS profiling for inhibitors of Plasmodium falciparum proliferation (AID 504749)", "settings": "P. falciparum in erythrocytes, SYBR Green DNA, 72 h; series mostly up to 28.7 µM", "summary_of_the_method": "as §1"}, "Dd2": {"tested_on": "Dd2", "experiment": "qHTS profiling for inhibitors of Plasmodium falciparum proliferation (AID 504749)", "settings": "P. falciparum in erythrocytes, SYBR Green DNA, 72 h; series mostly up to 28.7 µM", "summary_of_the_method": "as §1"}, "GB4": {"tested_on": "GB4", "experiment": "qHTS profiling for inhibitors of Plasmodium falciparum proliferation (AID 504749)", "settings": "P. falciparum in erythrocytes, SYBR Green DNA, 72 h; series mostly up to 28.7 µM", "summary_of_the_method": "as §1"}, "ICS": {"tested_on": "ICS", "experiment": "qHTS profiling for inhibitors of Plasmodium falciparum proliferation (AID 504749)", "settings": "P. falciparum in erythrocytes, SYBR Green DNA, 72 h; series mostly up to 28.7 µM", "summary_of_the_method": "as §1"}, "PC49": {"tested_on": "PC49", "experiment": "qHTS profiling for inhibitors of Plasmodium falciparum proliferation (AID 504749)", "settings": "P. falciparum in erythrocytes, SYBR Green DNA, 72 h; series mostly up to 28.7 µM", "summary_of_the_method": "as §1"}, "TAB165": {"tested_on": "TAB165", "experiment": "qHTS profiling for inhibitors of Plasmodium falciparum proliferation (AID 504749)", "settings": "P. falciparum in erythrocytes, SYBR Green DNA, 72 h; series mostly up to 28.7 µM", "summary_of_the_method": "as §1"}}, "note": "Results filed as inconclusive are left out. Entries that show only a call come without a potency. Active and inactive are the calls of the source. Unless noted, calls follow the shape of the dose curve; as a rule, active = well fitted curve in the direction sought with a large enough effect; inconclusive = small, poorly fitted or top-dose-only effect, or another doubt; inactive = no such curve, though single readings can be large; an effect the other way counts as inactive or inconclusive.", "data": [{"smiles": "CO/N=C(\\C(=O)N[C@@H]1C(=O)N2C(C(=O)[O-])=C(C[N+]3(C)CCCC3)CS[C@@H]12)c1csc(N)n1", "values": [{"measurement": "outcome", "setting": "[1]", "result": "inactive"}, {"measurement": "Potency", "setting": "[2]", "result": "inactive"}, {"measurement": "Potency", "setting": "[3]", "result": "inactive"}, {"measurement": "outcome", "setting": "[4]", "result": "inactive"}, {"measurement": "Potency", "setting": "3D7", "result": "inactive"}, {"measurement": "Potency", "setting": "7G8", "result": "inactive"}, {"measurement": "Potency", "setting": "ATS189", "result": "inactive"}, {"measurement": "Potency", "setting": "CP191", "result": "inactive"}, {"measurement": "Potency", "setting": "CP192", "result": "inactive"}, {"measurement": "Potency", "setting": "CP194", "result": "inactive"}, {"measurement": "Potency", "setting": "CP215", "result": "inactive"}, {"measurement": "Potency", "setting": "CP247", "result": "inactive"}, {"measurement": "Potency", "setting": "CP260", "result": "inactive"}, {"measurement": "Potency", "setting": "CP335", "result": "inactive"}, {"measurement": "Potency", "setting": "DIV14", "result": "inactive"}, {"measurement": "Potency", "setting": "Dd2", "result": "inactive"}, {"measurement": "Potency", "setting": "GB4", "result": "inactive"}, {"measurement": "Potency", "setting": "ICS", "result": "inactive"}, {"measurement": "Potency", "setting": "PC49", "result": "inactive"}, {"measurement": "Potency", "setting": "TAB165", "result": "inactive"}]}, {"smiles": "C[C@H]1C[C@@H]2[C@H]3CCC4=CC(=O)C=C[C@@]4(C)[C@@]3(Cl)[C@@H](O)C[C@]2(C)[C@]1(OC(=O)c1ccco1)C(=O)CCl", "values": [{"measurement": "outcome", "setting": "[1]", "result": "inactive"}, {"measurement": "Potency", "setting": "[2]", "result": "inactive"}, {"measurement": "Potency", "setting": "[3]", "result": "inactive"}, {"measurement": "outcome", "setting": "[4]", "result": "inactive"}, {"measurement": "Potency", "setting": "3D7", "result": "3.98 µM (active)"}, {"measurement": "Potency", "setting": "7G8", "result": "1.78 µM (active)"}, {"measurement": "Potency", "setting": "CP215", "result": "5.1 µM (active)"}, {"measurement": "Potency", "setting": "CP260", "result": "3.98 µM (active)"}, {"measurement": "Potency", "setting": "CP335", "result": "5.73 µM (active)"}, {"measurement": "Potency", "setting": "DIV14", "result": "5.1 µM (active)"}, {"measurement": "Potency", "setting": "Dd2", "result": "3.55 µM (active)"}, {"measurement": "Potency", "setting": "GB4", "result": "6.42 µM (active)"}, {"measurement": "Potency", "setting": "ICS", "result": "3.55 µM (active)"}, {"measurement": "Potency", "setting": "TAB165", "result": "3.55 µM (active)"}]}, {"smiles": "C[C@@H]1C[C@H]2[C@H]3C[C@@H](F)C4=CC(=O)C=C[C@]4(C)[C@@]3(Cl)[C@@H](O)C[C@@]2(C)[C@@H]1C(=O)COC(=O)C(C)(C)C", "values": [{"measurement": "outcome", "setting": "[1]", "result": "inactive"}, {"measurement": "Potency", "setting": "[2]", "result": "inactive"}, {"measurement": "Potency", "setting": "[3]", "result": "inactive"}, {"measurement": "outcome", "setting": "[4]", "result": "inactive"}, {"measurement": "Potency", "setting": "3D7", "result": "12.6 µM (active)"}, {"measurement": "Potency", "setting": "7G8", "result": "4.47 µM (active)"}, {"measurement": "Potency", "setting": "ATS189", "result": "inactive"}, {"measurement": "Potency", "setting": "CP191", "result": "inactive"}, {"measurement": "Potency", "setting": "CP192", "result": "inactive"}, {"measurement": "Potency", "setting": "CP194", "result": "inactive"}, {"measurement": "Potency", "setting": "CP215", "result": "inactive"}, {"measurement": "Potency", "setting": "CP247", "result": "inactive"}, {"measurement": "Potency", "setting": "CP260", "result": "12.6 µM (active)"}, {"measurement": "Potency", "setting": "CP335", "result": "12 µM (active)"}, {"measurement": "Potency", "setting": "DIV14", "result": "inactive"}, {"measurement": "Potency", "setting": "Dd2", "result": "12.6 µM (active)"}, {"measurement": "Potency", "setting": "GB4", "result": "inactive"}, {"measurement": "Potency", "setting": "ICS", "result": "6.31 µM (active)"}, {"measurement": "Potency", "setting": "PC49", "result": "inactive"}, {"measurement": "Potency", "setting": "TAB165", "result": "inactive"}]}]}
